Inconclusive results are not listed. Entries that show only a call come without a potency. Active and inactive are the calls of the source. The call rests on the fitted dose curve; in most records, active means well fitted cell-killing curve with a large enough effect in the repeat runs; inconclusive means weak or mixed curves; inactive means flat fitted curve, though single readings scatter.

The nature of this test: qHTS RealTime-Glo MT Cell Viability Assay in HepG2 cells - 16 hour (AID 1224885). Further: nearly all actives have a fitted effect of over 50% in size. The settings on record: RealTime-Glo luminescence; series mostly up to 76.8 µM; activity change, negative = cytotoxic: at the top concentration. The text has this: U.S. Tox21 Program National Center for Advancing Translational Sciences [NCATS] NIH Chemical Genomics Center [NCGC] U.S. Environmental Protection Agency [EPA] National Institutes of Environmental Health Sciences [NIEHS] National Toxicology Program [NTP] U.S. Food and Drug Administration [FDA] Tox21 Assay Overview: Measure of cell viability is critical in the cell-base assay. Analysis of cell viability is necessary for the characterization of cell responses to cytotoxic drugs and environmental stress. A RealTime-Glo MT Cell Viability Assay to monitor cell viability in real time of continues cell culture during 40 hours of compound treatment was used to screen Tox21 10K library compounds in HepG2 cells. The RealTime-Glo MT Cell Viability Assay is a nonlytic, homogeneous, bioluminescent method to measure cell viability in real time using a simple, plate-based method. The assay involves adding NanoLuc luciferase and a cell-permeant prosubstrate to cells in culture. Viable cells reduce the proprietary prosubstrate to generate a substrate for NanoLuc luciferase. This substrate diffuses from cells into the surrounding culture medium, where it is rapidly used by the NanoLuc Enzyme to produce a luminescent signal. The signal correlates with the number of viable cells, making the assay well suited for cytotoxicity studies.
Tox21 Assay Protocol Summary: The mixture of HepG2 cell suspension and reagents were dispensed at 600cells/6 ul/well in 1536-well tissue culture treated black solid bottom plates using a Multidrop dispenser. After the assay plates were incubated at a 37 C/5% CO2 incubator for 5 hours, 23 nL of compounds dissolved in DMSO, positive and negative controls was transferred to the assay plate by a pintool work station. The plates were incubated at 37 C for 40 hours. The luminescence intensity were measured at 0h, 8h, 16h, 24h, 32h and 40h time points using ViewLux plate reader during compound treatment.
(In qHTS, concentration-response curves come from the screen itself.)
Take `CC[Si](OC(C)=O)(OC(C)=O)OC(C)=O`: the Potency result is “inactive”. Still for that read-out and setting: next, `O=C1CCCCC1`: “inactive”; `O=c1c(-c2ccc(O)cc2)coc2cc(O)ccc12`: “inactive”.

Regarding `O=C(c1cc(O)c(O)c(O)c1)c1ccc(O)c(O)c1O`, the “activity change, negative = cytotoxic” value is -18.6% [at 35.3 µM] (inactive). For the compound `O=C(Cl)c1c(Cl)c(Cl)c(C(=O)Cl)c(Cl)c1Cl`, the Potency result was “inactive”. Still for that read-out and setting: under `O=C(O)c1cc(-c2ccccc2)nc2ccccc12` stands “inactive”. For the compound `NC(=O)NNc1ccccc1`, the Potency entry is “inactive”.

As to `CC(C)(C)C1CCC(O)CC1` (stereo not given), the Potency entry was “inactive”. As for `CCCCOCCO`, the Potency result was “inactive”. Turning to `O=C1N=C(O)CN1/N=C/c1ccc(-c2ccc([N+](=O)[O-])cc2)o1`, the Potency result was “inactive”. Still for that read-out and setting: next, `OCCOCCOCCOCCO`: “inactive”; `c1ccc2[nH]cnc2c1`: “inactive”. For the compound `CC(C)n1c(/C=C/[C@@H](O)C[C@@H](O)CC(=O)O)c(-c2ccc(F)cc2)c2ccccc21`, the Potency entry was “inactive”. On the same count and under the same terms, under `O=[N+]([O-])C(CO)(CO)CO` stands “inactive”; under `COC(=O)Nc1nc2ccc(Sc3ccccc3)cc2[nH]1`, “inactive”; under `Clc1ccc(Cl)c(Cl)c1Cl`, “inactive”. On to `OCC1CCCO1` (stereo not given), for which the Potency entry was “inactive”. For `CC1CC(OC(=O)c2ccccc2O)CC(C)(C)C1` (stereo not given), the Potency entry was “inactive”. Take `CC(=O)CCc1ccccc1`: the Potency entry is “inactive”. With `CC1(C)CC(N=C=O)CC(C)(CN=C=O)C1` (stereo not given), the Potency entry is “inactive”. The same measure, in the same setting: under `CC(C)(C)C(=O)C1C(=O)c2ccccc2C1=O` stands “inactive”. As to `CCCCC(CC)COC(C)=O` (stereo not given), the Potency entry was “inactive”.

For the compound `CC(C)(CO)COC(=O)C(C)(C)CO`, the Potency result is “inactive”. `O=[N+]([O-])c1cc(N(CCO)CCO)ccc1NCCO`: the Potency entry is “inactive”.

Regarding `O=C(c1ccc(O)cc1)c1ccc(O)cc1O`, the Potency result was “inactive”.

`ClC1=C(Cl)C(Cl)(Cl)C(Cl)=C1Cl`: the Potency result is “inactive”.

Consider `C=CC(=O)OCCCCCCCC(C)C`, for which the Potency entry was “inactive”. On the same count and under the same terms, under `NCCc1ccc(O)c(O)c1` stands “inactive”.

As for `Nc1nc2ncc(CNc3ccc(C(=O)N[C@@H](CCC(=O)O)C(=O)O)cc3)nc2c(=O)[nH]1`, the Potency entry was “inactive”. For `Oc1ccc2ccccc2c1N=Nc1ccccc1`, the Potency result is “inactive”. Same read-out and setting: next, `CCCCCCCCCC(=O)O`: “inactive”; `CS(=O)(=O)Nc1ccc([N+](=O)[O-])cc1Oc1ccccc1`: “inactive”; `CCOC(=O)[C@H](CCc1ccccc1)N[C@@H](C)C(=O)N1Cc2ccccc2C[C@H]1C(=O)O`: “inactive”. The same measure, in the same setting: under `COCC(C)O` (stereo not given) stands “inactive”; under `S=c1nc[nH]c2nc[nH]c12`, “inactive”. On the same count and under the same terms, under `C=C(C)C(=O)OCC(CC)(COC(=O)C(=C)C)COC(=O)C(=C)C` stands “inactive”; under `CC1=C(CC(=O)O)c2cc(F)ccc2/C1=C\c1ccc(S(C)=O)cc1` (stereo not given), “inactive”; under `Cn1c([N+](=O)[O-])cnc1COC(N)=O`, “inactive”.

Regarding `O=C(Oc1ccccc1)c1ccc(O)cc1`, the Potency entry was “inactive”. Same read-out and setting: next, `c1ccc2ccccc2c1`: “inactive”.
